ChEMBL document CHEMBL4513216, “Probing the Open Global Health Chemical Diversity Library for Multistage-Active Starting Points for Next-Generation Antimalarials” (ACS Infect Dis, 2020)
Hit rate of the full screen: of about 69,000 compounds, about 8,600 (12%) showed an effect of 50% or more. For the sample, strong results were picked, then their nearest neighbours and some compounds at random.

What follows are compounds tested on Plasmodium berghei (assay: Screen against P. berghei liver stage (PbLuc), transformed with Luciferase, at 10uM). Settings: tested at 10 uM.
Format: functional, HepG2

Structure (SMILES) | INHIBITION
COc1ccccc1CC(=O)N(C)Cc1cc(C)on1 | 10%
CC(=O)N1N=C(c2ccco2)OC1C(=O)N(CC(C)C)CC(C)C (stereo not drawn) | -33%
COC(=O)CNc1ccc(-c2nc(Cc3ccc(OC)cc3)no2)cn1 | 26.6%
Cc1ccc(CN2CCn3cc(CN4CCN(C)CC4)nc3C2)cc1 | 72.9%
CNC(=O)CCc1cc(C2CCCN2C(=O)CO)nc(C)n1 (stereo not drawn) | 29.4%
O=C(c1ccc(Sc2ccccn2)cc1)N1CCCSCC1 | -1.3%
COc1cccc(-c2noc(C3CCN(Cc4cn(C)nc4C)C3)n2)c1 (stereo not drawn) | 84.8%
O=C(NCC1CCOCC1)[C@@H]1C[C@@H]2CCN(Cc3ccco3)C[C@H]2O1 | 2.74%
COc1cc(C(=O)O)cc(I)c1OCC(=O)NCCc1ccccc1 | 25.5%
N#Cc1cccc(OCCN2CCCC2C(=O)NCC(F)(F)F)c1 (stereo not drawn) | 2.93%
COCc1nc2cc(NCc3ccc(C)o3)ccc2o1 | 11.8%
CCc1noc(CS(=O)(=O)Cc2ccccc2Cl)n1 | 52.6%
CC(C)N1CC2(CCCN(c3ccccn3)C2)CCC1=O (stereo not drawn) | -9.18%
Brc1cccc(-c2noc(C3COCCO3)n2)c1 (stereo not drawn) | -99.3%
Cn1nc(COc2cccnc2)c2c1CCN(c1cnccn1)C2 | 53.5%
CC(=O)c1c(C)nn(CC(=O)N2Cc3cnc(C(C)(C)C)nc3C2)c1C | -10.4%
Cc1nc(NC(=O)N(C)Cc2ccsc2)nn1C | 25.9%
CN(c1ncc(C(=O)NCc2ccccc2)c(N)n1)C1CCCCC1 | 63.6%
CC(C)CNC(=O)C1=NOC2(CCN(Cc3ccoc3)C2)C1 (stereo not drawn) | -4.26%
COC(=O)CSc1nnc(CCNC(=O)OC(C)(C)C)o1 | 52.5%
Cc1csc(CCNC(=O)NC(C)Cn2cccn2)n1 (stereo not drawn) | -7.31%
Cc1cc(CN(CCCO)c2ccccc2)on1 | 56.5%
Cc1cc(C)c2cc(C(=O)N3CCNC(=O)C3)[nH]c2c1 | 14.3%
COc1ccc(CNC(=O)NC(C)(CO)C2CC2)c(C(F)(F)F)c1 (stereo not drawn) | 17.8%
CC1CCN(CCCNC(=O)C2CCCCC2)CC1 | -32.3%
CCC[C@@H]1CN(C(=O)c2cc3ccccc3s2)C[C@H]1NS(C)(=O)=O | 20.1%

Structure (SMILES) | INHIBITION
CN1CCOC(CNC(=O)CCCc2ccccc2)C1 (stereo not drawn) | -4.15%
Cc1nccn1-c1ccc(C(C)NCc2cccn2C)cc1 (stereo not drawn) | 53.4%
COc1cccc(CCC2CCCN(C(C)=O)C2)c1 (stereo not drawn) | -10.9%
O=C(c1ccncc1)N1CCN2C[C@H](Oc3cccc(F)c3)C[C@H]2C1 | 15.3%
CC(C)(C)CC(=O)Nc1ccccc1SCC(N)=O | -53.6%
Cc1cccc(CN2C(=O)CO[C@@H]3CN(Cc4cnn(C)c4)C[C@H]32)c1 | 45.2%
Cc1ccc(OCC(=O)Nc2ccc(S(C)(=O)=O)cc2)cc1C | 59.4%
COc1ccc(NC2(C(=O)N3CCn4cncc4C3)CCCC2)cc1 | 18.5%
CCS(=O)(=O)N1Cc2nccn2CC(Cn2cccn2)C1 (stereo not drawn) | 37.5%
COCCNC(=O)[C@@]12CCO[C@@H]1CCN(Cc1scnc1C)C2 | 8.67%
Cc1csc([C@@H]2C[C@@H]3CCN(C(=O)c4cc(C)on4)C[C@H]3O2)n1 | 5.53%
CCCC(O)CN1CC(C)(C)CN(C(=O)c2ccc(Cl)cc2)CC1=O (stereo not drawn) | 46.4%
c1ccc(CN2CCOC3(CCCN(c4nccs4)C3)C2)cc1 (stereo not drawn) | 43.9%
CCN1CC(CN(C)Cc2nc(-c3ccc(C)o3)oc2C)CC1=O (stereo not drawn) | 34.2%
NC(=O)c1ccc(C2CN(Cc3ccc(F)cc3)CCO2)nc1 (stereo not drawn) | 31.3%
CCn1cnnc1CNC(=O)NC(C)c1cccs1 (stereo not drawn) | 31%
Cc1ccc2c(ccn2CC(=O)NC[C@@H]2CCCN3CCCC[C@H]23)c1 | 47.4%
COCc1cccc(CNCc2c(C)nn(C)c2N2CCOCC2)c1 | 27.4%
O=C(C1CCC1)N1C[C@@H]2CN(c3ccccc3)C(=O)[C@@H]2C1 | 46.9%
O=C(c1ncccn1)N1C[C@@H]2COC[C@]2(c2nnc(C3CC3)o2)C1 | -36.5%
CC(CC#N)N(C)Cc1ccccc1F (stereo not drawn) | 30.9%
c1ccc(-c2cnc3n2CCNC32CCNCC2)cc1 | -30.1%
Cc1ccsc1CNC(=O)NC1CCCc2c1cnn2CCO (stereo not drawn) | 13.4%
Clc1ccc(CN2CCc3c(ncn3C3CC3)C2)c2ncccc12 | 66.3%
Cc1cccc(CSc2ncc(Cl)c(C(=O)O)n2)c1 | 12.1%
Cc1nc(C2CCCN2CCCc2nc3ccccc3o2)no1 (stereo not drawn) | 21.6%

Structure (SMILES) | INHIBITION
CCNC(=O)C(C)NC(=O)Nc1ccccc1SCC (stereo not drawn) | 5.17%
Cc1c(C(=O)N2CCC(c3nc(C)n4ccsc34)CC2)cnn1C | 42.6%
N#Cc1ccc(N2CCCC3(CCC(=O)N3CC3CC3)CC2)nc1 (stereo not drawn) | 56.6%
Cc1nn(C)c(C)c1CNCc1cccnc1N1CCOCC1 | 22.5%
CCN(CC)S(=O)(=O)c1ccc2c(c1)N(Cc1cccnc1)C(=O)CS2 | -3.5%
COCCN(C)[C@@H]1c2ccccc2C2(CCNCC2)[C@H]1O | 15.12%
CCc1cc(O)n2nc(C3CCCN3C(=O)c3ccccn3)cc2n1 (stereo not drawn) | 18.85%
Cc1nc(C2CCCN2Cc2cc(Cl)c3c(c2)OCCCO3)no1 (stereo not drawn) | 52.2%
CCN(C(=O)Nc1cccnc1OC)C1CC1 | 53.5%
OCCN(Cc1ccncc1)CC1(c2ccc(Cl)cc2)CC1 | 46.2%
CNC(=O)NC(=O)CN1CCN(CC2CC2)c2ccccc21 | 46.4%
Cc1ccsc1-c1cccc(-c2ccn(CC3CCNC3)n2)c1 (stereo not drawn) | 72.6%
CCN1CCN(CC(=O)N2CCOC(Cc3ccc(OC)cc3)C2)CC1 (stereo not drawn) | -42.1%
CC1CCCN1Cc1cccc(C(=O)Nc2ccc3[nH]c(=O)oc3c2)c1 (stereo not drawn) | 74.7%
O=C(CN1CCCC1c1nc(-c2ccccc2)no1)N1CCOCC1 (stereo not drawn) | -21.8%
Cn1cc(-c2cnc(N3CCOCC3)nc2)cc1C(=O)NCCO | 35.8%
O=C(c1cnccn1)N1CC[C@H]2C[C@@H](c3ccncn3)O[C@@H]2C1 | 29.9%
CN(C)C(=O)N1CCC2(CCCN(CCOc3ccccc3)C2)C1 (stereo not drawn) | -44.2%
Cc1ccc(NC2CCN(C(=O)c3cccnc3N(C)C)CC2)nn1 | 21.6%
COc1c(CNCCNC(=O)c2ccc(C)cc2)c(C(C)C)nn1C | -79.3%
COc1ncnc2c1CCN(C(=O)NCc1cccnc1)CC2 | -18.2%
O=C(CN1CC(c2nc(Cc3ccccc3)no2)C1)NCC1CCCO1 (stereo not drawn) | 2.55%
CN1CCN(c2ccccc2NC(=O)NCCc2ccc(O)cc2)CC1 | 35.1%
O=C(c1cccs1)N1CCC2(CC1)CCN(S(=O)(=O)C1CC1)CC2 | 45.7%
COc1ccccc1C1(CNc2cn[nH]c(=O)c2Cl)CCOCC1 | -9.69%
COc1ccc(Oc2cc(CN)ccn2)cc1 | 62.4%

Structure (SMILES) | INHIBITION
Cc1ccc(-c2nc(CNC3CCc4ncnn4C3)no2)cc1 (stereo not drawn) | 0.411%
CCc1nc(CN2CCCC(NCc3nc4ccccc4o3)C2)no1 (stereo not drawn) | -21.7%
c1coc(CN2CCO[C@H]3[C@H](OCC4CCCC4)CC[C@@H]32)c1 | 47.4%
Cc1cc(-c2n[nH]c3c2CN(S(=O)(=O)c2ccsc2)CC3)c(C)o1 | 54.4%
CN(C)c1cccc(C(=O)N2CCCc3cc(OC(F)(F)F)ccc32)c1 | 43.4%
Cc1ncsc1C(=O)NCCNC(=O)c1cccs1 | 10.2%
Cc1cnn(CC(=O)N2CCCN(Cc3cnn(C(C)C)c3)CC2)c1 | 33.7%
NC(=O)c1nc(CC(=O)Nc2cccc(C(F)(F)F)c2)no1 | -14.8%
Cc1nc(CN2C(=O)C[C@@H]3[C@@H]2CCN3S(=O)(=O)C2CC2)cs1 | -64.1%
COc1ccccc1CNC(=O)N1CCCC(CO)C1 (stereo not drawn) | -10.7%
O=C(CCCOc1ccc(F)cc1F)N1CCCC(n2cccn2)C1 (stereo not drawn) | 11.4%
CCS(=O)(=O)NC(CCSC)C(=O)Nc1ccc(F)cc1 (stereo not drawn) | 38%
O=C(CCc1c(F)cccc1F)NS(=O)(=O)c1ccc2c(c1)OCCO2 | 0.914%
Cc1c(C(=O)NC(C)CC(=O)c2cccs2)cnn1C (stereo not drawn) | 40.6%
CNS(=O)(=O)c1ccc(CNC(=O)C2CN(C)CCO2)cc1 (stereo not drawn) | 50%
CC(C)NC(=O)C1CN(C(=O)Cc2cccc(F)c2)CC12CCOCC2 (stereo not drawn) | 10%
CC1Cc2ccccc2N1C(=O)Cn1nc(-c2cccs2)cc(N)c1=O (stereo not drawn) | 18.3%
CCC1=N[C@@]2(CC[C@@H]3CN(C(=O)NCc4ccccc4)C[C@@H]32)C(=O)N1C | 25%
CCN1CC(C(=O)NCc2cccnc2-n2cccn2)CC1=O (stereo not drawn) | -10.1%
Cc1nn(C)c(N(C)C)c1CNC1CCc2c(Cl)cccc21 (stereo not drawn) | 19.915%
CC(=O)N1CC[C@H]2OCC[C@@H](C(=O)Nc3cccnc3C)[C@@H]2C1 | -1.28%
CN(C)C(=O)CN1CCC2(CCN(S(C)(=O)=O)CC2)C1=O | 18.6%
Cc1nc2c(c(=O)[nH]1)CN(Cc1ccc3c(c1)CCCN3C)CC2 | 30.5%
CN1[C@H](CN2CCCC2)C[C@@H]2CN(Cc3ccoc3)CC[C@@H]21 | -14.3%
COc1ccc(CCc2nnc(NC(=O)C3CC34CCC4)s2)cc1OC (stereo not drawn) | 4.32%
